Out of some 48,000 compounds screened, about 13,000 (27%) showed an effect of 50% or more. The list shows a part of the results.
The molecules below were run on Wolbachia pipientis (assay: Anti-Wolbachia Cell-Based Screen). Details: 5 µM.
Format: functional
Design: scale not given: in the data most compounds retested in dose-response had high values

Structure (SMILES)	Percent Effect [%]
COc1ccccc1C(=O)N1CC2(COC(C)(C)OC2)C1	-9.843
CCN(CC)CCNC(=O)c1cc(C(C)C)nc(N2CCCC2)n1	3.007
CC(=O)NC(Cc1c[nH]c2cc(F)ccc12)C(=O)Nc1nonc1C (stereo not given)	-8.72
O=C(O)C(F)(F)F.O=C(c1ccco1)N1CCCC2(CN(Cc3ccsc3)CCO2)C1 (stereo not given)	0.02281
COC(=O)c1ccc(NC(C)c2ccc3c(c2)CCC(=O)N3)nn1 (stereo not given)	54.02
CC(NC(=O)C1=NN(C)C(=O)CC1)c1ccc(F)cc1F (stereo not given)	-12.15
CC(C)C(=O)N1CCC2(CC1)NC(=O)[C@H]1CN(C(=O)N(C)C)C[C@H]12	-23.47
O=C(c1cc(C2CC2)nc2onc(-c3ccccc3)c12)N1CC(O)C1	1.744
Cc1cnn(CC2CCCCN2CCC(=O)Nc2cc(C)on2)c1 (stereo not given)	2.664
CN(C)C(=O)[C@H]1C[C@@H]2CCN(C3CCOCC3)C[C@@H]2O1.O=C(O)C(F)(F)F	90.19
COc1ccc(N(C(=O)c2cnc(C)cn2)C(C)C)cc1F	9.374
Cc1ccc(CNCC2CCN(CCO)CC2)cc1	-0.5522
CC(C(N)=O)N(C)CCCc1cc(-c2ccccc2)no1 (stereo not given)	-1.184
CCN(C1CCN(C(=O)c2cccc(Cl)c2)CC1)S(C)(=O)=O	6.766
CC(C)NC(=O)CN(C)C1CCN(c2ccc(Cl)cn2)CC1	-2.588
CC(=O)N1CC2(CCN(C(=O)N(C)C)CC2)c2cc(C)ccc21	1.573
CCOC(=O)COc1ccc(C(C)=O)c(O)c1	95.41
Nc1nccc(C2CN(Cc3ccc(-c4ccccc4C(=O)O)o3)C2)n1	91.52
CSc1nnc(CNC(=O)Nc2ccccc2F)n1C	133
CCCc1noc(CS(=O)(=O)CC(=O)NC(C)CCC)n1 (stereo not given)	14.1
CCN(CC)Cc1cn2c(n1)CN(C(=O)Cc1ccsc1)CC2.O=C(O)C(F)(F)F	83.51
Cc1nc(NC2CCCC2)cc(C2CCN2c2ncccn2)n1 (stereo not given)	84.97
CCc1nc2n(n1)CCCC2Nc1nc(C2CC2)ns1 (stereo not given)	8.759
C[C@@H]1CC[C@@H](C)N1C(=O)c1cc(COc2ccccc2)[nH]n1	96.55
O=C(c1ccc2c(c1)CCC2)N1CC[C@H](O)[C@]2(CCCO2)C1	143.9
Cc1nc(N2CCN(C(=O)c3ccccc3)CC2)cc(-n2ccnc2)n1	-0.4006
N#Cc1cc(F)c(NCCc2ccc(F)cc2)c(F)c1	-6.207
O=C(c1cccnc1)N1CCN(c2ccc(-n3cccc3)nn2)CC1	-8.085

Structure (SMILES)	Percent Effect [%]
Cn1c(=O)ccn(CC(=O)Nc2cnccc2O)c1=O	-3.574
Cc1nc(CN2CCCN(C(=O)c3cccn3C)CC2)cs1	-4.038
CN(CCC#N)C(=O)CN1CCC(c2cc3ccccc3[nH]2)CC1	-2.857
CN(C)CCN1CCC2(CCCN(C(=O)C3CCC3)C2)CC1.O=C(O)C(F)(F)F.O=C(O)C(F)(F)F	-7.862
O=C(O)C(F)(F)F.O=C(O)[C@]12CCCN(C3CCOC3)C[C@H]1CN(c1nncs1)C2 (stereo not given in full)	113.4
CNC(=O)CCc1cccc(OC2CCCC2)c1	6.693
Cn1c(=O)c2cc(C(=O)NCCOCC(F)(F)F)ccc2n(C)c1=O	109.9
Cc1cc(CCC(=O)N2CCCC2)nc(C2CCCN2)n1 (stereo not given)	120.7
Cc1ncc(CN2CCC(c3ccnn3C)CC2)n1-c1ccccc1	4.232
CCN1Cc2ccccc2N(C(=O)C2CCC2)CCC1=O	94.47
COC(=O)c1ccc2nc(CO[C@H]3CN(CC4CC4)C[C@H]3F)[nH]c2c1	5.552
O=C(c1ccco1)N1CCOCC2(C1)CN(c1ccccc1)C(=O)CO2 (stereo not given)	-13.67
CC(=O)N(C)CC(=O)NC1(c2ccc(Br)cc2)CC1	-3.81
CCN(CC)C(=O)CN(C)Cc1nc2c(cnn2C)c(=O)[nH]1	2.851
Cc1ccc(C(=O)NCCCn2cccn2)c(=O)[nH]1	22.25
O=C(c1ccc(O)c(Cl)c1)N(Cc1ccncc1)C1CC1	5.687
COc1cccc2c1OCC(CNC(=O)COCC(F)(F)C(F)F)C2 (stereo not given)	-0.4399
O=C1CC2(CCCC2)C(=O)N1CC(O)COCc1ccccc1F (stereo not given)	-41.58
O=C(O)C(F)(F)F.O=C(O)C(F)(F)F.c1ccc(OC2COC3(CCN(CC4CC4)CC3)C2)nc1 (stereo not given)	-30.37
CCc1ccc(C(=O)O)cc1S(=O)(=O)N(C)c1cccc(C)c1	-14.76
Cc1n[nH]c(C)c1NC(=O)CN1CCN(c2nccs2)C(C)C1 (stereo not given)	95.63
COCCOCCCC(=O)N1CCC(Cc2ccccc2OC)CC1	-18.09
CCN1CCn2c(C)cnc2C12CCN(C(=O)C(C)C)CC2.O=C(O)C(F)(F)F.O=C(O)C(F)(F)F	108.7
OC1CCN(c2ccc(CNc3nc4ccccc4o3)cc2F)CC1	-1.066
CC(=O)N1C[C@H](NC(=O)c2csc(C(C)C)c2)[C@@H](C(C)C)C1	-7.601
CN1CCCN(S(=O)(=O)c2cn(C)cn2)c2cc(F)ccc21	-12.29
CN1CCN(c2cccc(NC(=O)NCc3csc(N(C)C)n3)c2)C1=O	-9.852
